The full list was thinned out, with hits kept by preference.
RmlCD inh mix – RmlC and RmlD coupled enzyme inhibitors, primary screen, biochemical, 384-well, compound mixtures, retest | RmlC/RmlD coupled enzyme inhibition, 384-well mixture HTS | inhibition, % at 5.5 µM | 110,000 tested, 0.39% active | AID 1532, 2009; in the data active = inhibition above about 30%, passing the limit was not always enough
HIV RNase H inh – HIV-1 RT RNase H inhibitors, primary screen, biochemical, fluorescence; Gag-Pol polyprotein (Human immunodeficiency virus type 1 group M subtype B (isolate …; RT-RNase H RNA/DNA duplex cleavage; inhibition, % at 10 µM; 65,000 tested, 1.9% active; in the data active = inhibition above about 50%
RmlCD artifact – counter-screen for RmlC/RmlD inhibitors: fluorescence artifact, dose response, artefact control, biochemical | calls only | 360 tested, 96% active | RmlC/RmlD assay fluorescence artifact counter-screen | shares compounds with RmlCD inh mix; call rule not given here;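 note: compound alone with no enzyme and no substrates present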
Starred values were filed as active, the others as inactive; i = inactive; x = no result shown; + = active, no number.

SMILES | RmlCD inh mix | HIV RNase H inh | RmlCD artifact
C=CCOC(=O)C1=C(C)NC(SCC(=O)NC(=O)OCC)=C(C#N)C1c1cccnc1 (centres undefined) | 30* | 11 | +
Cc1ccc(O)c(-c2cc(C(F)(F)F)[nH]n2)c1 | 5 | x | x
CCOC(=O)C1=C(CN2c3ccccc3CC2C)NC(=O)NC1c1ccccc1 (centres undefined) | 3 | x | x
Cc1ccc(S(=O)(=O)N=S(CC2CC2(Cl)Cl)CC2CC2(Cl)Cl)cc1 (centres undefined) | 3 | x | x
COc1ccccc1-c1coc2c(CN3CCN(CCO)CC3)c(O)ccc2c1=O | 40* | 1 | +
COc1ccc(OCC(=O)Nc2cccc(-c3nc4ccccc4o3)c2)cc1 | 0 | 9 | x
CCOC(=O)Nc1nnc(CCc2ccccc2)s1 | 5 | 1 | x
Cc1cc(NS(=O)(=O)c2ccc(NC(=O)Cc3cccs3)cc2)no1 | 8 | -7 | x
CCN(CC)Cc1c(O)ccc2c(-c3ccccc3)cc(=O)oc12 | -8 | -6 | x
Cc1cc(C2C(C#N)=C(N)SC(N)=C2C#N)c(C)s1 | x | 45 | x
COc1cc(CNC(=O)c2ccc3c(c2)S(=O)(=O)c2ccccc2C3=O)cc(OC)c1 | 7 | x | x
CN1CC2(Cc3c1ccc1ccccc31)C(=O)OC(C)(C)OC2=O | + | 3 | +
O=C(O)c1ccc(-c2nc3ccccc3[nH]2)cc1 | x | x | i
COC(=O)c1c(N)n(CCCN2CCOCC2)c2nc3ccccc3nc12 | -6 | x | x
Cn1c(NN)nc2sc3c(c2c1=O)CC(C)(C)OC3 | 7 | x | x
Cc1cc(C)n(-c2nc3c(c(=O)[nH]c(=O)n3C)n2CC(O)COc2ccccc2C)n1 (centres undefined) | -12 | -6 | x
CCCCn1nnnc1NCc1ccc(N(CC)CC)cc1 | -9 | x | x
Cc1cccc(C)c1OCC(O)CNC(C)(C)C (centres undefined) | -14 | x | x
CCOc1ccc(C(C)=O)cc1CSc1nnc(-c2cccs2)n1CC1CCCO1 (centres undefined) | 6 | 1 | x
COc1ccc(-n2ncc3c(N4CCCCC4)ncnc32)cc1 | -7 | -12 | x
Cc1oc2c(CN3CCCC3)c(O)ccc2c(=O)c1Oc1ccccc1Br | 64* | -3 | +
COc1ccccc1-c1c(C)oc2c(CN3CCN(CCO)CC3)c(O)ccc2c1=O | x | -2 | i
O=C(NCc1ccccc1)c1cnc2n(c1=O)CCS2 | 4 | 0 | x
O=C(Oc1ccc2c3c(c(=O)oc2c1)CCCC3)c1ccco1 | 110* | -11 | +
COc1ccccc1-c1nnc(NC(=O)c2ccc(S(=O)(=O)N(C)C)cc2)o1 | 6 | 2 | x
SMILES | RmlCD inh mix | HIV RNase H inh | RmlCD artifact
CCCn1c(=N)c(C(=O)NC2CCCC2)cc2c(=O)n3cccc(C)c3nc21 | 43* | x | +
COC(=O)c1cc(Cl)c(NC(=O)/C=C/c2ccc(Cl)cc2)cc1OC | -4 | x | x
COc1cc(C(C)=O)ccc1OCC(=O)c1cc(C)n(C2CC2)c1C | 10 | -23 | x
Cc1ccc2nc(NC(=O)c3cccc(-c4cc5ccccc5oc4=O)c3)sc2c1 | 41* | x | +
O=C(NCc1ccco1)c1ccc2nc3sc4c(c3c(=O)n2c1)CCCC4 | 46* | 18 | +
Cc1ccc(C(=O)Cn2c(C(=O)/C=C/c3ccccc3)nc3ccccc32)cc1 | -8 | x | x
N#Cc1nc(-c2cccs2)oc1NCC1CCCO1 (centres undefined) | 107* | -7 | +
CCOC(=O)CSc1nc2ccccc2c(=O)n1CCC(=O)NCCc1ccc(OC)c(OC)c1 | -1 | x | x
Cc1cc(OC(=O)c2ccc(Cl)cc2Cl)nc(C)n1 | 58 | x | x
